{
  "source": "the supplement of paper PMC10338343",
  "note": "± gives the standard deviation.",
  "data": [
    {"tested_on": "EfPiwi piRISC loaded with piRNA #1 (26 nt)", "assay": "pre-steady-state target cleavage rate (min^-1); auxiliary factor: 500 nM Ephydatia muelleri Gtsf1; guide: piRNA #1 5'p-UGAGGUAGUAGGUUGUAUAGUAUCCA; MIWI and MILI are mouse PIWI proteins and EfPiwi is from a freshwater sponge; tags in brackets are library labels; higher = faster piRNA-guided slicing of the target", "summary_of_the_method": "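At 33 °C in HEPES–potassium acetate buffer, a transcribed, DNA-blocked target RNA library […] was exposed for 0–8 or 0–960 min to 1 nM active affinity-purified piRISC carrying a single synthetic guide, with or without 500 nM GTSF1 partner protein. Uncleaved targets were sequenced and normalised to depth and to weakly complementary targets. With three trials pooled and k3 capped at 0.0001 min^-1, a burst-and-steady-state fit produced the pre-steady-state cleavage rate.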", "values": [
      {"sequence": "GGAGAGGAUAGUAUACAACCAACUACCUCA", "pre-steady-state target cleavage rate": "0.00242 ± 0.0023"},
      {"sequence": "GGAGAGGAUACAAUACAACCUACUACCUCA", "pre-steady-state target cleavage rate": "0.0112 ± 0.005"},
      {"sequence": "GGAGACCUAUGAAUAGAACCUACUAGCUCA", "pre-steady-state target cleavage rate": "< 0.0001"},
      {"sequence": "GGAGUGCAUACUAUACAAGCUACUACCUCA", "pre-steady-state target cleavage rate": "0.00482 ± 0.002"},
      {"sequence": "GGAGACCUAUGAAUACAACCUACAUGCUCA", "pre-steady-state target cleavage rate": "< 0.0001"},
      {"sequence": "GGAGUGGAUACUAUACAACCUUCUAGCUCA", "pre-steady-state target cleavage rate": "0.00376 ± 0.0018"},
      {"sequence": "GGAGACCUCACUAUACAACCUACUACCUCA", "pre-steady-state target cleavage rate": "0.0184 ± 0.0086"},
      {"sequence": "GGAGAGGAUAGUAUACAACCUACUUCCUCA", "pre-steady-state target cleavage rate": "0.00319 ± 0.0018"},
      {"sequence": "GGAGUGGAUACUAUACAGACCUACUACCUCA", "pre-steady-state target cleavage rate": "0.0116 ± 0.0053"},
      {"sequence": "GGAGUGGUUACUAUACAACCUACUACGUCA", "pre-steady-state target cleavage rate": "0.00307 ± 0.0016"},
      {"sequence": "GGAGAGGAUACUAUACAACUCUACUACCUCA", "pre-steady-state target cleavage rate": "0.00443 ± 0.0043"},
      {"sequence": "GGAGAGGAUACUAUACAACGUACUUCCUCA", "pre-steady-state target cleavage rate": "0.00375 ± 0.0013"},
      {"sequence": "GGAGUGGAUACUAUACACACCUACUACCUCA", "pre-steady-state target cleavage rate": "0.0105 ± 0.005"},
      {"sequence": "GGAGAGGAUACUAUACAACCAAGUACCUCA", "pre-steady-state target cleavage rate": "0.00282 ± 0.002"},
      {"sequence": "GGAGAGGAUACUAUACAACCUAGUAGCUCA", "pre-steady-state target cleavage rate": "0.00479 ± 0.0019"},
      {"sequence": "GGAGACGAUACUAUACAACCUUCUACGUCA", "pre-steady-state target cleavage rate": "0.00448 ± 0.0019"},
      {"sequence": "GGAGACCUUACUAGACAACCUACUACCUCA", "pre-steady-state target cleavage rate": "0.0104 ± 0.0051"},
      {"sequence": "GGAGUGGAUACCAUACAACCUACUACCUCA", "pre-steady-state target cleavage rate": "0.157 ± 0.051"},
      {"sequence": "GGAGACCUAACUAUACAACCUACCACCUCA", "pre-steady-state target cleavage rate": "0.00588 ± 0.0042"},
      {"sequence": "GGAGACCUAUGAUAUGUACCUACUAUCCUCA", "pre-steady-state target cleavage rate": "< 0.0001"},
      {"sequence": "GGAGUGGAUACUAUACAACCCUACUACCUCA", "pre-steady-state target cleavage rate": "0.00375 ± 0.0023"},
      {"sequence": "GGAGACGAUACUAUACAACCUUCUAGCUCA", "pre-steady-state target cleavage rate": "0.00455 ± 0.0027"},
      {"sequence": "GGAGUGGAUACAAUACAACCUACUACCUCA", "pre-steady-state target cleavage rate": "0.0165 ± 0.0068"},
      {"sequence": "GGAGACCUAACUAUACAACGAACUACCUCA", "pre-steady-state target cleavage rate": "< 0.0001"}
    ]}
  ]
}
